Over roughly 13,000 compounds, “IFI” has its median near 4; the highest 2% begin near 17. What follows is part of a selection rich in the highest values, with near analogues and random picks from the rest.
experiment: GSK_TCMDC: Inhibition Frequency Index (IFI). The number of non-kinase HTS assays where a compound showed > 50 % inhibition, expressed as a percentage of the number of such assays in which the compound was tested; type: functional

SMILES | IFI
Oc1c(C(Nc2ccccn2)c2ccco2)cc(Cl)c2cccnc12 (stereo unspecified) | 22.6%
COc1ccc(CON2C(=N)N=C(N)NC2(C)C)cc1OC | 1.47%
Cc1cc(N[C@@H](Cc2ccccc2)C(=O)NCc2cccc(F)c2)nc(NCCc2ccccc2)n1 | 9.3%
C=CCC1OC(=O)c2cc(OC)cc(OC)c21 (stereo unspecified) | 33.6%
COc1cc(CNCCCCCCNCc2cc(OC)c3ccccc3c2OC)c(OC)c2ccccc12 | 17.3%
N=C(NCc1ccc(O)cc1)Nc1nc(-c2ccc(OCCCn3ccnc3)cc2)cs1 | 6.47%
O=C(O)c1cccnc1Sc1ccc(Cl)cc1 | 0%
COc1ccc2nc(C)cc(N/N=C/c3cccc([N+](=O)[O-])c3)c2c1 | 1.42%
N/C(=N\c1cccc(Cc2ccccc2)n1)NCc1ccccc1 | 21%
C=CCOC(=O)N1CCC(CNCc2cccc(-c3ccc(-c4nc5ccccc5[nH]4)s3)c2)C1 (stereo unspecified) | 6.73%
O=C(Cc1ccc(-c2ccccc2)cc1)N[C@H]1CCN(Cc2ccc(OCCCN3CCCCC3)cc2)C1 | 7.53%
Cc1cc([N+](=O)[O-])ccc1NC(=O)Nc1cccc(C(F)(F)F)c1 | 7.89%
C[C@H](Cc1ccc(Oc2ccc(C[C@@H](C)NC[C@H](O)c3cccc(Cl)c3)cc2)cc1)NC[C@H](O)c1cccc(Cl)c1 | 20.8%
COC(=O)c1ccc(CCC(C)NCC(O)c2cccc(Cl)c2)cc1 (stereo unspecified) | 2.88%
O=C(Oc1ccc(Cl)cc1C(=O)Nc1ccc([N+](=O)[O-])cc1Cl)c1ccccc1 | 22.4%
C[C@H](Cc1ccc(CCc2ccc(C[C@@H](C)NC[C@H](O)c3cccc(Cl)c3)cc2)cc1)NC[C@H](O)c1cccc(Cl)c1 | 21.6%
Oc1ccc(CCNc2nc(NCCCOc3ccccc3-c3cccc(C(F)(F)F)c3)nc(N3CCNCC3)n2)cc1 | 10.5%
Oc1ccc(CCNc2nc(NCc3ccccc3-c3ccc(F)cc3)nc(N3CCNCC3)n2)cc1 | 13.6%
COc1ccc(-c2cccc(NC(=O)c3cccc(C#N)c3)c2)cc1CN1CCC(O)CC1 | 0%
CN(C)CCCOc1ccc(CCNCc2cccc(Oc3ccc(Cl)cc3)c2)cc1 | 7.97%
COc1ccc(CNCCCCCCNCc2ccc(OC)c3ccccc23)c2ccccc12 | 8.21%
CCN(CC)CCOc1ccc(N(Cc2ccc(C(C)(C)C)cc2)C(=O)c2ccc(Cc3ccccc3)cc2)cc1OC | 5.84%
Cc1ccccc1Cc1cccc(/N=C(\N)Nc2ccc(Cl)cc2)n1 | 31.2%

SMILES | IFI
CC(C)COc1ccc(Cl)cc1Cc1nc(-c2nc3ccc(CN4CCCC4)cc3[nH]2)co1 | 16.1%
CC(C)COc1ccc(Cl)cc1Cc1ccc(-c2nc3cnc4ccccc4c3[nH]2)o1 | 7.23%
O=C(/C=C/c1ccc(Cl)c(Cl)c1)NCCCCCCN1CCCN(C(=O)Nc2cccc(C(F)(F)F)c2)CC1 | 8.26%
COc1ccc(CC(Cc2ccc(OC)cc2)NCC(O)c2cccc(Cl)c2)cc1 (stereo unspecified) | 4.86%
COc1ccc(CCNCCCCCNCCCc2ccc(Cl)cc2)cc1OC | 2.8%
O=C(CCc1c[nH]cn1)Nc1ccc(-c2ccc(-c3nc4ccccc4[nH]3)cc2)cc1 | 3.51%
Cc1cc(N[C@@H](Cc2ccccc2)C(=O)NCc2cccc(F)c2)nc(NCCCOC(C)C)n1 | 18.2%
Cc1cc(F)ccc1Nc1nc(N(C)c2ccccc2)c2cc(OCCCN(C)C)ccc2n1 | 10.8%
COc1ccc(C#Cc2ccc(-c3c(C)[nH]c(C)c(Cl)c3=O)cc2)cc1 | 0.88%
NC(=O)c1cccc(C(=O)Nc2ccc(-c3cccc(-c4nc5cc(F)ccc5[nH]4)c3)cc2)c1 | 1.74%
CC1(C)NC(N)=NC(=N)N1OCCCSc1ccccc1 | 2.26%
O=C(Nc1ccc([N+](=O)[O-])cc1Cl)c1cc2ccccc2cc1O | 12.8%
CN1CCN(CCc2ccc3nc(-c4csc(Cc5cc(Cl)ccc5OCc5ccccc5)n4)[nH]c3c2)CC1 | 10.2%
O=C(Nc1cccc(C(F)(F)F)c1)c1ccc(S(=O)(=O)NCC2CCCN(CC3CCCCC3)C2)cc1 (stereo unspecified) | 5.1%
Cc1cc(-c2cc(Cl)ccc2Cl)no1 | 0%
CCN(CC)CCN(Cc1ccc(-c2ccc(C(F)(F)F)cc2)cc1)C(=O)Cn1c(CCc2c(F)ccc(F)c2F)nc(=O)c2ccccc21 | 9.09%
COc1ccc2nc(C)cc(NCc3cccc4ccccc34)c2c1 | 1.46%
CN(N=Cc1ccccc1)C(=N)NCCCC#Cc1cccc(CN2CCCC2)c1 | 4.23%
CN(C)CCCNCc1ccc(-c2ccc(F)c(Cl)c2)o1 | 6.94%
COc1cccc(C(O)CNc2ccnc(Nc3ccc(Cl)cc3)n2)c1 (stereo unspecified) | 19.8%
CCCCC(CC)CN1C(=O)C(c2ccccc2)(c2ccccc2)N=C1N (stereo unspecified) | 16.3%
CC(C)C[C@H](Nc1ccnc(NCC2CCCCC2)n1)C(=O)NCCOc1ccccc1 | 13%
COCCN1CCN(Cc2ccc(-c3ccc(-c4nc5cccc(C)c5[nH]4)s3)cc2)CC1 | 6.86%

— ChEMBL document CHEMBL1157539, “Thousands of chemical starting points for antimalarial lead identification” (Nature, 2010)
